Drawing on PubChem BioAssay (NCATS), this text covers Potency and max response for 16 molecules.

Each structure is given as a SMILES string. “And” between values parts separate entries of the source, which are not always exact repeats. Equal entries are not always repeated. Inconclusive results are not listed. Values without a mark were called inactive. The source made the active and inactive calls. Calls come from the whole dose curve; as a rule, active = well fitted inhibition curve with a large enough effect; inconclusive = small, poorly fitted or top-dose-only effect; inactive = flat fitted curve, though single readings scatter.

In experiment [1] the test system is SC27B. Put plainly: qHTS profiling for inhibitors of Plasmodium falciparum proliferation (AID 504749). The settings on record: P. falciparum in erythrocytes, SYBR Green DNA, 72 h; series mostly up to 28.7 µM. A digest of the protocol:
(§1)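 SYBR Green fluorescence of parasite DNA, read after lysis and overnight dark incubation, measured growth over 72 h in erythrocyte culture at 0.3% parasitemia and 2.5% hematocrit. Data normalised to DMSO and 0.29 uM artemisinin, with plate-drift correction.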
On the technique in general: Quantitative high-throughput screening tests each substance at several concentrations.

In experiment [2] the test system is TAB109. Described as above. As to conditions: P. falciparum in erythrocytes, SYBR Green DNA, 72 h; series mostly up to 28.7 µM. An outline of the steps: as §1
The test system of experiment [3] is TAB113. The description is as above. As to conditions: P. falciparum in erythrocytes, SYBR Green DNA, 72 h; series mostly up to 28.7 µM. An outline of the steps:
as §1

The test system of experiment [4] is TAB165. The description is as above. As to conditions: P. falciparum in erythrocytes, SYBR Green DNA, 72 h; series mostly up to 28.7 µM. A digest of the protocol:
as §1

The subject of experiment [5] is W2. Described as above. As to conditions: P. falciparum in erythrocytes, SYBR Green DNA, 72 h; series mostly up to 28.7 µM. An outline of the steps: as §1
For experiment [6], the system named is KB-3-1. Put plainly: Cytotoxic Profiling of Annotated Libraries Using Quantitative High-Throughput Screening (AID 1296008). For max response: % is set by controls: 0 for no effect and ±100 for the full control effect. The settings on record: Five cell lines viability, CellTiter-Glo ATP luminescence, 48-72 h; max response: hits give low values. A digest of the protocol:
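Cytotoxicity was measured as CellTiter-Glo ATP luminescence, read after 10 min at room temperature. Compound treatment of the cells lasted 48 or 72 hr at 37 degrees Celsius in a qHTS format.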
On the technique in general: In ATP-based viability assays light output follows the ATP content of the culture.
Note: nearly all actives have a fitted effect of over 60% in size.
Potency is the fitted concentration of half-maximal effect.

With `CCCCC/C=C\C/C=C\CCCCCCCC(=O)O`, the Potency entry in experiment [1], in experiment [2], in experiment [3], in experiment [4] and in experiment [5] was “inactive” in each case. Besides, the max response in experiment [6] was -13.1%.

Take `CCOc1ccc2c(c1)C(C)=CC(C)(C)N2`: the Potency entry in experiment [1], in experiment [2], in experiment [3], in experiment [4] and in experiment [5] was “inactive” each time. Further, the max response in experiment [6] was -2.71%.

Take `Nc1c(Br)cc(Br)cc1CNC1CCC(O)CC1` (centres undefined): the Potency result in experiment [1], in experiment [2], in experiment [3] and in experiment [4] was “inactive” throughout.

Turning to `O=S(=O)(O)c1cc(O)c2c(N=Nc3ccc(Nc4ccccc4)c4c(S(=O)(=O)O)cccc34)cc(S(=O)(=O)O)cc2c1`, in experiment [1], the Potency entry was “inactive”.

Regarding `O=C(O)c1cc(O)c2c(c1)[O][Bi][O]2`, the Potency entry in experiment [1], in experiment [2], in experiment [3], in experiment [4] and in experiment [5] was “inactive” each time. The max response in experiment [6] was 2%.

With `C#CCOc1ccc2c(C)cc(=O)oc2c1`, the Potency result in experiment [1], in experiment [2], in experiment [3] and in experiment [4] was “inactive” in each case.

Consider `IC(I)I`, for which the Potency entry in experiment [1], in experiment [2], in experiment [3], in experiment [4] and in experiment [5] was “inactive” each time. In addition, in experiment [6], the max response was 9.13%.

With `CCOC(=O)C1=CC2(CC)CCCN3CCc4c(n1c1ccccc41)C32` (centres undefined), the Potency in experiment [1] was 10 µM (active); in experiment [2] it was 7.94 µM (active); in experiment [3] it was 11.2 µM (active); in experiment [4], 7.94 µM (active).

For `O=C1C(=O)c2ncccc2-c2cccnc21`, the Potency was 2.82 µM (active) in experiment [1]; 1 µM (active) in experiment [2]; 1.78 µM (active) in experiment [3]; 0.794 µM (active) in experiment [4]; 1.07 µM (active) in experiment [5]; 4.61 µM (active) in experiment [6].

With `O=C(COc1ccc(Cl)cc1)OCCNC12CC3CC(CC(C3)C1)C2`, the Potency result in experiment [1], in experiment [2], in experiment [3] and in experiment [4] was “inactive” throughout.

Regarding `CCCCCCCC/C=C\CCCCCCCC(=O)O`, the Potency entry in experiment [1], in experiment [3], in experiment [4] and in experiment [5] was “inactive” each time. Further, in experiment [6], the max response was 4.43%.

On to `O=C(O)CCC(=O)C(=O)O`, for which the Potency entry in experiment [1], in experiment [2], in experiment [3] and in experiment [5] was “inactive” each time. In addition, in experiment [6], the max response is -11.9%.

For `Cc1c(C)c2c(c(C)c1O)CC[C@@](C)(CCC[C@H](C)CCC[C@H](C)CCCC(C)C)O2`, the Potency result in experiment [1], in experiment [2], in experiment [3], in experiment [4] and in experiment [5] was “inactive” each time. The max response in experiment [6] was 4.35% and -16.8%.

Turning to `CN(C)CCCN1c2ccccc2C(C)(C)c2ccccc21`, the Potency in experiment [5] was 4.26 µM (active). In addition, in experiment [6], the max response is -18.4%.

On to `CC(C)(C)C(=O)OCOC(=O)[C@@H]1N2C(=O)[C@@H](N=CN3CCCCCC3)[C@H]2SC1(C)C`, for which the Potency entry in experiment [1], in experiment [2], in experiment [3] and in experiment [4] was “inactive” throughout.

Turning to `O=C(Nc1cccc(C(F)(F)F)c1)c1cc(Br)cc(Br)c1O`, the Potency in experiment [1] is 8.91 µM (active); in experiment [3] it was 12.6 µM (active); in experiment [4], 14.1 µM (active); in experiment [5], 6.75 µM (active); in experiment [6], 16.4 µM (active).
